Measurements: PubChem BioAssay AID1159580 (chemical genetic matrix, 2015)
Several values for one entry are separate records, joined by “and”; a condition that tells them apart may be missing. Equal entries are not always repeated. The whole screen tested about 5,500 compounds, of which about 2,000 (36%) were called active. Roughly 18% stayed inconclusive and do not appear here. No stated cut-off is given here; in the data, active means normalized growth mostly below about 0.91 (no sharp cut-off); inconclusive means no clear call, values can overlap the other calls; inactive means mostly above about 0.92. The list shows a part of the results.

Test: chemical genetic growth profiling, strain panel (AID 1159580);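 further: tested at 20 µM; growth read once vehicle control cultures reached saturation at 30 °C; 1 = growth at the plate median or of vehicle wells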
Details: growth OD

Measured: normalized growth

CN(C)CCC(c1ccc(Br)cc1)c1ccccn1 (centres undefined)
inactive: S. cerevisiae deletion strains, locus YKL009W, strain mrt4, stronger effect = lower value 0.99 | S. cerevisiae deletion strains, locus YKL068W, stronger effect = lower value 1.01 | S. cerevisiae deletion strains, locus YKL085W, strain MDH1 (second series), stronger effect = lower value 1.02 | S. cerevisiae deletion strains, locus YKL085W, strain MDH1, stronger effect = lower value 1.02 | S. cerevisiae deletion strains, locus YKL160W, strain elf1, stronger effect = lower value 0.981 | S. cerevisiae deletion strains, locus YKL190W, strain CNB1, stronger effect = lower value 0.995 | S. cerevisiae deletion strains, locus YKR001C, strain vps1, stronger effect = lower value 0.964 | S. cerevisiae deletion strains, locus YKR026C, strain gcn3, stronger effect = lower value 0.986 | S. cerevisiae deletion strains, locus YLL001W, strain dnm1, stronger effect = lower value 0.998 | S. cerevisiae deletion strains, locus YLL026W, stronger effect = lower value 0.987 | S. cerevisiae deletion strains, locus YLL041C, strain sdh2, stronger effect = lower value 0.981 | S. cerevisiae deletion strains, locus YLR027C, strain aat2, stronger effect = lower value 0.99 | S. cerevisiae deletion strains, locus YLR039C, strain RIC1, stronger effect = lower value 0.999 | S. cerevisiae deletion strains, locus YLR058C, strain SHM2, stronger effect = lower value 0.991 | S. cerevisiae deletion strains, locus YLR102C, strain apc9, stronger effect = lower value 0.992 | S. cerevisiae deletion strains, locus YLR113W, strain HOG1, stronger effect = lower value 1.01 | S. cerevisiae deletion strains, locus YLR221C, strain rsa3, stronger effect = lower value 0.999 | S. cerevisiae deletion strains, locus YLR258W, strain gsy2, stronger effect = lower value 0.969 | S. cerevisiae deletion strains, locus YLR262C, strain YPT6 (second series), stronger effect = lower value 0.999 | S. cerevisiae deletion strains, locus YLR262C, strain YPT6, stronger effect = lower value 1.03 | S. cerevisiae deletion strains, locus YLR268W, strain sec22, stronger effect = lower value 0.956 | S. cerevisiae deletion strains, locus YLR320W, strain mms22, stronger effect = lower value 1.03 | S. cerevisiae deletion strains, locus YLR330W, strain CHS5, stronger effect = lower value 0.992 | S. cerevisiae deletion strains, locus YLR342W, strain FKS1 (second series), stronger effect = lower value 0.985 | S. cerevisiae deletion strains, locus YLR342W, strain FKS1, stronger effect = lower value 0.986 | S. cerevisiae deletion strains, locus YLR357W, strain rsc2, stronger effect = lower value 0.972 | S. cerevisiae deletion strains, locus YLR370C, strain arc18, stronger effect = lower value 0.982 | S. cerevisiae deletion strains, locus YLR371W, strain rom2, stronger effect = lower value 0.989 | S. cerevisiae deletion strains, locus YLR384C, strain iki3, stronger effect = lower value 0.989 | S. cerevisiae deletion strains, locus YLR418C, strain cdc73, stronger effect = lower value 0.95 | S. cerevisiae deletion strains, locus YML016C, strain PPZ1, stronger effect = lower value 0.986 | S. cerevisiae deletion strains, locus YML032C, strain rad52, stronger effect = lower value 0.966 | S. cerevisiae deletion strains, locus YML120C, strain ndi1, stronger effect = lower value 0.981 | S. cerevisiae deletion strains, locus YML124C, strain tub3, stronger effect = lower value 0.987 | S. cerevisiae deletion strains, locus YMR058W, strain fet3, stronger effect = lower value 1.01 | S. cerevisiae deletion strains, locus YMR078C, strain ctf18, stronger effect = lower value 0.974 | S. cerevisiae deletion strains, locus YMR125W, strain sto1, stronger effect = lower value 0.936 | S. cerevisiae deletion strains, locus YMR129W, stronger effect = lower value 0.982 | S. cerevisiae deletion strains, locus YMR205C, strain PFK2, stronger effect = lower value 0.997 | S. cerevisiae deletion strains, locus YMR223W, strain ubp8, stronger effect = lower value 1.01 | S. cerevisiae deletion strains, locus YMR231W, strain pep5, stronger effect = lower value 0.978 | S. cerevisiae deletion strains, locus YMR263W, strain SAP30, stronger effect = lower value 0.976 | S. cerevisiae deletion strains, locus YMR307W, strain GAS1, stronger effect = lower value 1.01 | S. cerevisiae deletion strains, locus YNL067W, strain RPL9B, stronger effect = lower value 0.977 | S. cerevisiae deletion strains, locus YNL071W, strain lat1, stronger effect = lower value 0.98 | S. cerevisiae deletion strains, locus YNL128W, strain TEP1, stronger effect = lower value 0.988 | S. cerevisiae deletion strains, locus YNL153C, strain GIM3, stronger effect = lower value 0.981 | S. cerevisiae deletion strains, locus YNL175C, strain NOP13, stronger effect = lower value 1 | S. cerevisiae deletion strains, locus YNL183C, strain NPR1, stronger effect = lower value 0.942 | S. cerevisiae deletion strains, locus YNL197C, strain WHI3, stronger effect = lower value 1.01 | S. cerevisiae deletion strains, locus YNL209W, strain ssb2, stronger effect = lower value 0.993 | S. cerevisiae deletion strains, locus YNL224C, strain SQS1, stronger effect = lower value 1 | S. cerevisiae deletion strains, locus YNL233W, strain BNI4, stronger effect = lower value 0.988 | S. cerevisiae deletion strains, locus YNL248C, strain rpa49, stronger effect = lower value 0.952 | S. cerevisiae deletion strains, locus YNL250W, strain rad50, stronger effect = lower value 0.978 | S. cerevisiae deletion strains, locus YNL271C, strain bni1, stronger effect = lower value 0.984 | S. cerevisiae deletion strains, locus YNL298W, strain CLA4, stronger effect = lower value 0.985 | S. cerevisiae deletion strains, locus YNL307C, strain MCK1, stronger effect = lower value 0.989 | S. cerevisiae deletion strains, locus YNL322C, strain KRE1 (second series), stronger effect = lower value 0.971 | S. cerevisiae deletion strains, locus YNL322C, strain KRE1, stronger effect = lower value 0.991 and 1.02 | S. cerevisiae deletion strains, locus YNR049C, strain mso1, stronger effect = lower value 0.968 | S. cerevisiae deletion strains, locus YNR052C, strain pop2, stronger effect = lower value 0.989 | S. cerevisiae deletion strains, locus YOL006C, strain TOP1, stronger effect = lower value 0.973 | S. cerevisiae deletion strains, locus YOL012C, strain htz1 0.603 | S. cerevisiae deletion strains, locus YOL147C, strain pex11, stronger effect = lower value 0.983 | S. cerevisiae deletion strains, locus YOR001W, strain rrp6, stronger effect = lower value 0.986 | S. cerevisiae deletion strains, locus YOR061W, strain CKA2, stronger effect = lower value 0.99 | S. cerevisiae deletion strains, locus YOR069W, strain VPS5, stronger effect = lower value 0.992 | S. cerevisiae deletion strains, locus YOR070C, strain gyp1, stronger effect = lower value 0.99 | S. cerevisiae deletion strains, locus YOR080W, strain dia2, stronger effect = lower value 0.975 | S. cerevisiae deletion strains, locus YOR083W, strain WHI5 (second series), stronger effect = lower value 1.01 | S. cerevisiae deletion strains, locus YOR083W, strain WHI5, stronger effect = lower value 0.928 | S. cerevisiae deletion strains, locus YOR106W, strain vam3, stronger effect = lower value 0.966 | S. cerevisiae deletion strains, locus YOR136W, strain idh2, stronger effect = lower value 1 | S. cerevisiae deletion strains, locus YOR144C, strain elg1, stronger effect = lower value 0.99 | S. cerevisiae deletion strains, locus YOR184W, strain ser1, stronger effect = lower value 0.98 | S. cerevisiae deletion strains, locus YOR231W, strain MKK1, stronger effect = lower value 0.986 | S. cerevisiae deletion strains, locus YOR265W, strain rbl2, stronger effect = lower value 0.99 | S. cerevisiae deletion strains, locus YOR270C, strain vph1, stronger effect = lower value 0.981 | S. cerevisiae deletion strains, locus YOR290C, strain snf2, stronger effect = lower value 0.97 | S. cerevisiae deletion strains, locus YOR316C, strain cot1, stronger effect = lower value 0.987 | S. cerevisiae deletion strains, locus YPL051W, strain arl3, stronger effect = lower value 0.991 | S. cerevisiae deletion strains, locus YPL055C, strain LGE1, stronger effect = lower value 1 and 1.01 | S. cerevisiae deletion strains, locus YPL078C, strain atp4, stronger effect = lower value 0.985 | S. cerevisiae deletion strains, locus YPL106C, strain sse1, stronger effect = lower value 0.936 | S. cerevisiae deletion strains, locus YPL240C, strain hsp82, stronger effect = lower value 0.991 | S. cerevisiae deletion strains, locus YPL241C, strain CIN2, stronger effect = lower value 0.992 and 1.01 | S. cerevisiae deletion strains, locus YPL256C, strain CLN2, stronger effect = lower value 0.96 | S. cerevisiae deletion strains, locus YPR119W, strain clb2, stronger effect = lower value 0.998 | S. cerevisiae deletion strains, locus YPR141C, strain kar3, stronger effect = lower value 0.979 | S. cerevisiae deletion strains, locus YPR163C, strain tif3, stronger effect = lower value 0.987 | S. cerevisiae deletion strains, locus YPR167C, strain met16, stronger effect = lower value 0.987 | S. cerevisiae deletion strains, strain wtn01, stronger effect = lower value 0.95 | S. cerevisiae strains, strain wild type, stronger effect = lower value 0.987
